Source: PubChem BioAssay (several laboratories)
The list is not random: actives were taken first. Their share in the collection is about 2.6%.
Cardio protect = protects H9c2 cardiomyocytes from peroxide injury; H2O2 injury protection, ATPLite, 2 h; protection from H2O2 cell death, % at 20 µM; 360,000 compounds, 0.63% hits; AID 588492;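 active = compounds giving at least 50% protection of heart cells from peroxide-induced death in the single-dose screen, raw or plate-pattern-corrected value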;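 note: 0% = DMSO wells with peroxide and 100% = DMSO wells without peroxide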
H9c2 TAG inh = inhibitors of triacylglycerol accumulation | 230,000 compounds, 0.66% hits | inhibition, % at 12.5 µM | H9c2 cells, Nile Red lipid (TAG) fluorescence; cells loaded with 200 µM oleic acid;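 active = pattern-corrected inhibition of lipid staining of at least 50% with the nuclear-stain viability signal not falling by more than 50%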;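 note: 0% = DMSO wells and 100% = triacsin C control wells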
NR2F2 inh = NR2F2 (human) inhibition, primary screen; HEK293T NGFI-A luciferase reporter, luminescence; inhibition, % at 8.6 µM; 370,000 compounds, 0.7% hits;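 active = inhibition above a per-plate cutoff, mean inhibition of test wells between control levels plus 3 SD, cut at about 38% in these data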;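 note: cells cotransfected with COUP-TFII expression vector driving the NGFI-A reporter; 0% = median of COUP-TF2 test wells and 100% = reporter-only cells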
Target sequence (P24468 whole entry, looked up): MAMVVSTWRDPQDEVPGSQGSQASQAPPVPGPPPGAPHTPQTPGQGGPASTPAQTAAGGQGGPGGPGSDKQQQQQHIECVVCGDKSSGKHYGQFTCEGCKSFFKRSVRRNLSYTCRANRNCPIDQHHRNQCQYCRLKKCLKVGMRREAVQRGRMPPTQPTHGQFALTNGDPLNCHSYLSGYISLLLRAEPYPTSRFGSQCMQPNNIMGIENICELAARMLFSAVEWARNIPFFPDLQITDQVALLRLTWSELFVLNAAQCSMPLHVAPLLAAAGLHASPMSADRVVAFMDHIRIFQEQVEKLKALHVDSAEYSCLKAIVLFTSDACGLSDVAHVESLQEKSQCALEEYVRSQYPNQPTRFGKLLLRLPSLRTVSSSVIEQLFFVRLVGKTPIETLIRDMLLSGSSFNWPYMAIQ
Jurkat NFkB inh = inhibitors of the PMA/ionomycin-induced NF-kB reporter in Jurkat cells. 330,000 compounds, 0.53% hits. inhibition, % at 4 µM. AID 435003. PMA/ionomycin-induced NF-kB luciferase reporter, luminescence; in the data active = inhibition above about 50%
697 NFkB inh = inhibitors of the PMA/ionomycin-induced NF-kB reporter in 697 B cells. inhibition, % at 4 µM. 697 B-cell NF-kB luciferase reporter, 16 h. AID 435022. 330,000 compounds, 0.33% hits; in the data active = inhibition above about 35%
Gli-Sufu block = Gli-Sufu pathway antagonism; Sufu-KO-LIGHT fibroblasts, Gli luciferase reporter luminescence; inhibition, % at 5 µM; 340,000 compounds, 0.74% hits;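 active = inhibition above about 55%, limit read from the data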;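 note: 0% = DMSO-treated cells and 100% = wells with medium but no cells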
Jurkat NFkB conf = lowers PMA/ionomycin-induced NF-kB signal in Jurkat cells. shares compounds with Jurkat NFkB inh. Jurkat NF-kB luciferase, 16 h. inhibition, % at 4 µM. 2,700 compounds, 27% hits. AID 435020;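 active = inhibition reaching about 45% at 4 µM in either replicate, limit read from the data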;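 note: plate controls were PMA/ionomycin stimulated DMSO wells for no effect and unstimulated DMSO wells for full effect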
The depositor's hits bear a star; nt = no result given.

SMILES	Cardio protect	H9c2 TAG inh	NR2F2 inh	Jurkat NFkB inh	697 NFkB inh	Gli-Sufu block	Jurkat NFkB conf
Cc1ccsc1/C=N/NC(=O)c1cc(-c2ccncc2)nc2ccccc12	16	nt	-33	58*	24	45	56*
CCOc1ccc(Nc2cc(C)nc(-n3nc(C)cc3C)n2)cc1	-4	-14	-28	54*	11	39	57*
COc1ccc(-c2nn(C)c3sc(C(=O)NCc4ccco4)cc23)cc1OC	10	4	10	-9	26	-5	nt
COc1ccc(C(=O)N2CCC[C@@H]2C(=O)N2CCC[C@@H]2C(=O)NCc2ccccc2)cc1F	nt	nt	1	nt	nt	nt	nt
O=C(c1ccccc1)c1cnc(-c2ccc(Cl)cc2)s1	-8	-29	-71	-214	-212	-129	-92
Cc1c(C(=O)N2CCOCC2)[nH]c2c1C(=O)CC(c1ccccc1Cl)C2 (stereo not drawn)	22	nt	-1	52*	-57	41	48*
c1ccc(CN2CCN(c3ncccn3)CC2)cc1	9	8	12	9	3	-3	nt
COC(=O)[C@]12C[C@H](CC(=O)N3CCCCC3)C(=O)N(CCC3=CCCCC3)C1=C[C@H](COCc1ccccc1)O[C@@H]2C	nt	nt	17	nt	nt	nt	nt
CCOC(=O)C1=C(C(=O)OCC)C2N(Cc3ccc(Br)cc3)c3ccccc3[C@@]23C[C@@H](C(=O)OC)N(S(=O)(=O)c2ccc(Br)cc2)C3=N1 (stereo partly drawn)	nt	nt	-21	nt	nt	nt	nt
COCCCNC(=O)[C@@H](Cc1ccccc1)NC(=O)[C@H]1O[C@@H](n2ccc(=O)[nH]c2=O)[C@H](O)[C@@H]1O	nt	nt	0	nt	nt	nt	nt
CCN(CC)S(=O)(=O)c1ccc(C)c(C)c1	-7	-5	10	-4	11	-2	nt
CN(C)c1ccc(N=Nc2cccc(F)c2)cc1	-9	nt	-45	-244	-90	-34	-102
CC(C)c1ccc(/C=N/NC(=O)c2ccccc2Cl)cc1	0	24	-14	52*	-104	-47	10
CCCn1c2c(c(=N)c3c1CCC3)CCC2	-6	-15	22	36	3	21	nt
CCOC(=O)c1csc(NC(=O)C2CCCN(S(=O)(=O)c3ccccc3[N+](=O)[O-])C2)n1 (stereo not drawn)	nt	nt	10	nt	nt	nt	nt
Cc1ccc(CCC(=O)Nc2ncc(Cc3cccc(Cl)c3Cl)s2)o1	-5	33	5	72*	-140	44	0
COc1ccc(C(=O)NCC(c2ccco2)N2CCc3ccccc32)cc1 (stereo not drawn)	-4	23	16	63*	-65	19	23
CC1=C([N+](=O)[O-])C(c2cccc(Br)c2)C2=C(N1)c1ccccc1C2=O (stereo not drawn)	-19	nt	-67	54*	-14	36	20
COCCCN1C(=O)[C@H](CC(=O)N2CCN(C(=O)C3CC3)CC2)[C@]2(C(=O)OC)CCCCC=C12	nt	nt	-19	nt	nt	nt	nt
COc1cccc2sc(Nc3nc(-c4ccncc4)cs3)nc12	18	57*	-11	60*	-28	-5	35
CCn1cc(CN2CCC(C(=O)Nc3ccc(Oc4ccccc4)nc3)CC2)cn1	5	-10	6	7	9	20	nt
COc1ccccc1N=Nc1nc(-c2ccccc2)c(-c2ccccc2)[nH]1	10	nt	-4	nt	nt	-48	nt
COc1ccc(Nc2nc3cc(C)ccc3cc2C#N)c(OC)c1	-7	8	11	65*	-51	8	46
COc1ccc(CNC(=O)N(C)C[C@@H]2OCc3ccccc3-c3c(n(C)c4ccccc34)C(=O)N([C@@H](C)CO)C[C@@H]2C)cc1	nt	nt	-3	nt	nt	nt	nt
COc1ccc(OCc2cc(C(=O)NC3Cc4ccccc4C3)no2)c(Cl)c1	-4	16	8	55*	-23	-19	23
SMILES	Cardio protect	H9c2 TAG inh	NR2F2 inh	Jurkat NFkB inh	697 NFkB inh	Gli-Sufu block	Jurkat NFkB conf
N=c1c2c(ccn1CCCCc1ccccc1)Oc1ccc3ccccc3c1C2c1ccccc1 (stereo not drawn)	nt	nt	20	nt	nt	nt	nt
Cc1ccc(NC(=O)OC2CC3CC2[C@H]2CCCCN2C3)cc1 (stereo partly drawn)	nt	nt	8	nt	nt	nt	nt
Cc1c(C)n(CCc2ccccc2)c2ncnc(NCCCO)c12	-7	nt	-75	-65	-101	-90	nt
COc1ccc(Cn2c(NC(=O)c3ccccc3)nc(Cc3ccccc3)c2Cc2ccccc2)cc1	nt	nt	-4	nt	nt	nt	nt
CCCCOC(=O)Nc1nc2ccccc2s1	-10	0	-32	-155	-144	-93	-105
O=c1[nH]c(SCc2nc3c(cnn3-c3ccccc3)c(=O)[nH]2)nc2ccccc12	53*	12	7	nt	nt	-65	nt
COC(=O)c1cc2c(c3c4cc(F)ccc4n(S(=O)(=O)c4ccc(C)cc4)c13)C(=O)N(Cc1ccc(N(C)C)cc1)C2	nt	nt	8	nt	nt	nt	nt
